Experimental data as given in PubChem BioAssay AID743314 (Broad Institute, 2014).
Results with a measured potency or affinity are listed apart. Inconclusive results are not listed.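 Rule for the calls: active = fitted half-maximal concentration no higher than twice the top tested dose, in every repeat run; inconclusive = repeat runs disagree, poor fit, or flat partial inhibition; inactive = the rest.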

The compounds below were run against Endoplasmic reticulum aminopeptidase 1 (Homo sapiens) (UniProt Q9NZ08) (assay: ERAP1 aminopeptidase inhibitors, dose response, biochemical, cherry-pick, set 2, plate reader (AID 743314;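 note: 0% = neutral control wells and -100% = L-leucinethiol positive control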)). Details: Recombinant ERAP1, Leu-AMC fluorescence, 60 min; series mostly up to 11 µM; activity change, negative = inhibition: at the top concentration.
Chain of Endoplasmic reticulum aminopeptidase 1 (Homo sapiens) (Q9NZ08 whole entry, looked up): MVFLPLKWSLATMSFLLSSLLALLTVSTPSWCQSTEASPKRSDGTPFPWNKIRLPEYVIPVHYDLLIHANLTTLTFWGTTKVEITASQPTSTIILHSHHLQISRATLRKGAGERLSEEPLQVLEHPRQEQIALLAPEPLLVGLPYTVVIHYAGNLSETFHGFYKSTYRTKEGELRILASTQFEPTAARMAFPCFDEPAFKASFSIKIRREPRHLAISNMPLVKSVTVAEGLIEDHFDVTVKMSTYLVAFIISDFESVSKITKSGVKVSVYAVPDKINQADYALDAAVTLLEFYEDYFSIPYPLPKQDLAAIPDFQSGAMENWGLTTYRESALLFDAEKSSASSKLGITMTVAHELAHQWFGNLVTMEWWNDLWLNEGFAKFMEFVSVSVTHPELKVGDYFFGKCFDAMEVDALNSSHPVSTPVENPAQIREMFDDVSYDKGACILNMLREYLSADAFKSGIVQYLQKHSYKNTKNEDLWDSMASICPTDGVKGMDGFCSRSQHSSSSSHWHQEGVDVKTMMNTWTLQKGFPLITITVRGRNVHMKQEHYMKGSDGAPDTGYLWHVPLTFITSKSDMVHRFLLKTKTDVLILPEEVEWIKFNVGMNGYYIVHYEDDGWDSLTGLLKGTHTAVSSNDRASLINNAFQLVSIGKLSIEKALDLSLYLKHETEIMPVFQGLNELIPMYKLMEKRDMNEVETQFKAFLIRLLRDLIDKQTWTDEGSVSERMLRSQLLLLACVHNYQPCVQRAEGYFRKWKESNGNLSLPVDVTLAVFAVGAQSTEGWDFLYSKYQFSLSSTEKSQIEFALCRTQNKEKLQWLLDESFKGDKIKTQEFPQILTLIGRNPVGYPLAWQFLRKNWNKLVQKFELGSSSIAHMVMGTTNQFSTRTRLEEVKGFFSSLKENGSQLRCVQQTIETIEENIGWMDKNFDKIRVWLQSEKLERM

Activity change, negative = inhibition, inactive:
C[C@H]1CN([C@@H](C)CO)C(=O)c2cc(NC(=O)CCN3CCOCC3)ccc2O[C@@H]1CN(C)S(=O)(=O)c1ccccc1 22.3%, CN1[C@@H]2c3ccc(/C=C/c4ccccc4)c(=O)n3C[C@@H]2[C@@H](CO)[C@@H]1C(=O)N1CCCCC1 5.69%, CCC(C)N(C(=O)COC(=O)c1nc2nc(C)cc(C)n2n1)C1CCS(=O)(=O)C1 (centres undefined) 10.6%, O=c1cc(CN2CCN(Cc3ccccc3)CC2)c2ccc(O)cc2o1 273%, O=C(O)c1cccc(NC(=O)c2ccccc2NC(=O)c2cccc([N+](=O)[O-])c2)c1 110% [at 5.6 µM], Cc1cc(C)n2nc(C(=O)Nc3ccc(N4CCOCC4)cc3)nc2n1 -17.4%, CCOc1ccccc1-n1nnnc1SCC(=O)NC(=O)Cc1ccccc1 -3.38%, COc1ccc(C(=O)NCc2nnc(SCCOc3ccccc3)n2C)cc1 -13.3%, C[C@H](CO)N1C[C@H](C)[C@H](CN(C)S(=O)(=O)c2ccccc2)Oc2ccc(NC(=O)CCN3CCOCC3)cc2C1=O 13.5%, C[C@H](CO)N1C[C@H](C)[C@@H](CN(C)Cc2ccc(C(=O)O)cc2)OCCCC[C@H](C)Oc2ccc(NC(=O)Nc3ccccc3)cc2C1=O 58.9%, CN1CCN(S(=O)(=O)c2ccc(C3CCCCC3)cc2)CC1 -7.06%, O=C(O)c1ccccc1NS(=O)(=O)c1cccc(NS(=O)(=O)c2cc(Br)ccc2Br)c1 -22.3%, CN(CC(=O)Nc1cccc(F)c1)C(=O)CCc1nc2ccccc2c(=O)[nH]1 8.54%, C[C@H]1CN([C@@H](C)CO)C(=O)c2cccc(NC(=O)Nc3ccc(F)cc3)c2O[C@@H]1CN(C)C(=O)Nc1ccc2c(c1)OCO2 51%, C/C=C/c1ccc([C@H]2[C@@H](CO)N(C(=O)CC)[C@@H]2CNCC2CCCCC2)cc1 38.1%, CCc1ccc(NS(=O)(=O)c2ccc(C)c(C(=O)N3CCOCC3)c2)cc1 -17.5%, CCCN1[C@@H]2c3ccc(-c4cccnc4)c(=O)n3C[C@H]1[C@H](CO)[C@H]2C(=O)NCCc1cn(C)cn1 38.1%, C[C@@H]1CN([C@H](C)CO)C(=O)c2cccc(NC(=O)Nc3ccc(C(F)(F)F)cc3)c2O[C@@H]1CN(C)C 40.4%, COCCN(CC(=O)Nc1cccc(C)c1C)C(=O)CN1C(=O)NC2(CCCCC2)C1=O -11.9%, CC(C)C(NC(=O)CCNC(=O)c1ccc([N+](=O)[O-])cc1)c1nc2ccccc2[nH]1 (centres undefined) 1.84%, Cc1c(O)ccc2c(CN3CCN(Cc4ccccc4)CC3)cc(=O)oc12 145%, N=c1c(S(=O)(=O)c2ccccc2)cc2c(=O)n3ccccc3nc2n1CCCN1CCOCC1 -15.8%, C[C@@H]1CCCCO[C@@H](CN(C)C)[C@H](C)CN([C@H](C)CO)C(=O)c2cc(NS(=O)(=O)c3ccc(Cl)cc3)ccc2O1 14%, CC1CN(Cc2cc(=O)oc3cc(O)c(Cl)cc23)CC(C)O1 (centres undefined) 86.2% [at 5.6 µM], CCCCC1CCC(C(=O)OC(C)C(=O)Nc2ccc(NC(C)=O)cc2)CC1 (centres undefined) -2.34%, COc1ccc2c3c([nH]c2c1)[C@H](CO)N(CC1CC1)CC31CCN(C(=O)c2ccccc2F)CC1 30.8%, C[C@@H]1CN([C@H](C)CO)C(=O)c2cc(NC(=O)CCN3CCOCC3)ccc2O[C@H]1CN(C)S(=O)(=O)c1ccccc1 24.3%, CCN(C(=O)COC(=O)c1cnc(C)cn1)C1CCS(=O)(=O)C1 (centres undefined) -8.22%, COc1ccc2c3c([nH]c2c1)[C@H](CO)NCC31CN(Cc2cc(F)ccc2F)C1 19.8%, CCN(CC(=O)Nc1ccccc1C(F)(F)F)C(=O)Cn1c(=O)cnc2ccccc21 -3.54%, COc1ccc(NC(=O)Nc2cccc3c2O[C@H](CN(C)Cc2ccc(C(=O)O)cc2)[C@H](C)CN([C@H](C)CO)C3=O)cc1 49.6%, C[C@H](CO)N1C[C@H](C)[C@@H](CN(C)C)OCCCC[C@H](C)Oc2ccc(NS(=O)(=O)c3ccc(Cl)cc3)cc2C1=O 10.9%, C[C@@H]1CN([C@@H](C)CO)C(=O)c2cc(-c3ccc(F)cc3)cnc2O[C@@H]1CN(C)CC1CCCCC1 20.9%, O=C(c1ccc(F)cc1)N1CC2(C1)[C@@H](c1ccccc1)[C@@H](CO)N2Cc1ccccn1 27.3%, Cc1noc(C)c1S(=O)(=O)Nc1ccc2c(c1)C(=O)N([C@H](C)CO)C[C@@H](C)[C@@H](CN(C)CC1CCCCC1)OCCCC[C@@H](C)O2 51.1%, CN(C)C(=O)[C@@H]1[C@@H](CO)[C@@H]2Cn3c(ccc(/C=C/c4ccccc4)c3=O)[C@@H]2N1C(=O)c1cnccn1 10.7%, Cc1ccc(S(=O)(=O)Nc2ccc3c(c2)CC(=O)N([C@H](C)CO)C[C@H](C)[C@H](CN(C)Cc2ccccc2)O3)cc1 9.49%, CCCC(=O)Nc1ccc2c(c1)OC[C@@H](C)N(CC1CCOCC1)C[C@H](C)[C@@H](OC)CN(C)C2=O 37.4%, COCCN(C(=O)COC(=O)CNC(=O)c1cccs1)c1c(N)n(Cc2ccccc2)c(=O)[nH]c1=O -3.47%
